PubChem BioAssay (NCATS)
Results filed as inconclusive are left out. Where a call stands in place of a potency, no number is given. Active and inactive are the calls of the source. Calls follow the shape of the dose curve; as a rule, active = well fitted inhibition curve with a large enough effect; inconclusive = small, poorly fitted or top-dose-only effect; inactive = flat fitted curve, though single readings scatter.

These compounds were tested against Calcium and integrin-binding protein 1 (Homo sapiens) (UniProt Q99828) (assay: Primary qHTS for Identification of Calcium Integrin Binding Protein 1 (CIB1) Competitor (AID 1508620;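 also: GST tagged CIB1 binding a fluorescein labelled alphaIIb integrin peptide tracer; top concentration of the series differs between compounds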)). Settings: CIB1-GST / FITC-alphaIIb peptide fluorescence polarization; series mostly up to 114 µM.
Outline: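 CIB1-GST (1 uM final) and compound incubated 15 min at room temperature before adding FITC-alphaIIb peptide tracer (100 nM final). Competition for binding read by fluorescence polarization (ex 480, em 540) after another 15 min at room temperature.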

Sequence of Calcium and integrin-binding protein 1 (Homo sapiens) (Q99828 whole entry, looked up): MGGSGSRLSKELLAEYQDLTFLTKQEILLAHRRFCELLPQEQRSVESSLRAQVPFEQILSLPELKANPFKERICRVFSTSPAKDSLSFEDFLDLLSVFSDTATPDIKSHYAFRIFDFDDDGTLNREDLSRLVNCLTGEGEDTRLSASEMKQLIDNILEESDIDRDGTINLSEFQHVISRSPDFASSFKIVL

Row | SMILES | Potency
1 | Cc1cc(-c2nnc3n2CCCCC3)c(C)n1-c1ccccn1 | inactive
2 | O=S(=O)(Nc1ccc2ccccc2c1)c1ccc(NCc2ccc(Br)cc2O)cc1 | inactive
3 | O=Cc1ccc(N2CCN(S(=O)(=O)c3ccc4c(c3)CC(=O)N4)CC2)cc1 | inactive
4 | CNc1nnc(-c2cccc3ccccc23)s1 | inactive
5 | Cc1ccc(OCCn2c(CCNC(=O)/C=C/c3ccccc3)nc3ccccc32)cc1 | inactive
6 | Cc1cc(NS(=O)(=O)c2ccc(NC(=O)Cc3ccc(Cl)cc3)cc2)no1 | inactive
7 | O=C(CN1C(=O)N/C(=C\c2cccn2-c2cccc(C(=O)O)c2)C1=O)Nc1cccc(Cl)c1 | inactive
8 | O=C(Nc1nnc(-c2ccncc2)s1)Nc1ccc(Cl)cc1Cl | inactive
9 | COc1ccc([S+](=O)([O-])N2CCN([S+](=O)([O-])c3ccc4c(c3)OCCO4)CC2)c(OC)c1 | inactive
10 | COc1ccc(C2c3c(N)nc(CCCc4ccccc4)nc3Oc3ccc4ccccc4c32)cc1OC (stereo not given) | inactive
11 | Cc1ccsc1CNc1ncnc2ccc(-c3ccc4c(c3)OCO4)cc12 | inactive
12 | Cc1noc(C)c1-c1ccc2ncnc(NCc3ccccc3F)c2c1 | inactive
13 | COc1ccc(C(=O)N(Cc2ccccc2)Cc2ccccc2)cc1COc1ccc(NC(C)=O)cc1 | inactive
14 | CCN1CCN(C(=O)CCN(CC(C)C)c2nc(-c3cccs3)nc3ccccc23)CC1 | inactive
15 | O=C(Cn1cc(CN(Cc2ccccc2)Cc2ccccc2)nn1)Nc1cc(C(F)(F)F)ccc1Cl | inactive
16 | O=C(CSc1ncnc2sc3c(c12)CCCCC3)NCc1ccco1 | inactive
17 | COc1ccc(NC(=O)c2cnn3c(-c4ccccc4)cc(C)nc23)cc1 | inactive
18 | CC(=O)Nc1sc2c(c1-c1ccc3[nH]ccc3c1)CCNC2 | inactive
19 | CC(C)(C)C(=O)N1CCN(c2cccc(Nc3nn4c(=O)c5ccccc5nc4s3)c2)CC1 | inactive
20 | Cn1ccc2cc(-c3ccc4ncnc(NCc5cccs5)c4c3)ccc21 | inactive

Row | SMILES | Potency
21 | COc1ccc(-c2nc3ccccc3c(=O)n2Cc2ccc(CNC(=O)CO)cc2)cc1COc1ccc(NC(C)=O)cc1 | inactive
22 | Cc1cc2[nH]c3c(=O)n(Cc4ccccc4F)ncc3c2s1 | inactive
23 | Cc1cc(N[S+](=O)([O-])c2ccc(NC(=O)Cc3nc4ccc(Cl)cc4[nH]3)cc2)no1 | inactive
24 | O=S1(=O)N=C(Oc2cccc(-c3ccccc3)c2)c2ccccc21 | inactive
25 | COc1cc(-c2ccc3ncnc(NCc4ccc(C)o4)c3c2)cc(OC)c1OC | inactive
26 | CNc1nc(C#N)c(-c2cccc3ccccc23)o1 | inactive
27 | NC(=O)c1c(NC(=O)c2ccco2)sc2c1CCCC2 | inactive
28 | c1nc(N2CCCCC2)c2cc(-c3ccc4c(c3)OCO4)ccc2n1 | inactive
29 | COc1nccc(-c2nc(Nc3ccc(F)c(F)c3)c3ccccc3n2)c1Cl | inactive
30 | Oc1ccc(-c2ccccc2F)c2cccnc12 | inactive
31 | c1csc(CCNc2ncnc3ccc(-c4ccc5c(c4)OCO5)cc23)c1 | inactive
32 | CC(C)c1ccccc1-c1ncc(F)c(NCC2CCN(c3cnccn3)C2)n1 (stereo not given) | inactive
33 | Cc1cc(-c2nnc3n2CCCCC3)c(C)n1-c1cccc2ccccc12 | inactive
34 | O=C1Cc2cc(S(=O)(=O)N3CCN(c4ccc(F)cc4)CC3)ccc2N1 | inactive
35 | COc1ccc(C2Nc3ccccc3C(=O)N2Cc2ccc(CNC(=O)CO)cc2)cc1COc1ccc(NC(C)=O)cc1 (stereo not given) | inactive
36 | CSc1ccccc1-c1ccc(Nc2nc(-c3ccncc3)nc3ccccc23)cc1F | inactive
37 | COc1ccc(-c2nc3ccccc3c(=O)n2Cc2ccccc2)cc1OCc1ccc(NC(C)=O)cc1 | inactive
38 | CC(C)CN1CCN(C(=O)COC(=O)c2ccc(S(C)(=O)=O)c([N+](=O)[O-])c2)CC1 | inactive
39 | Cc1cc2c(s1)c1cnn(Cc3ccc(F)cc3F)c(=O)c1n2C | inactive
40 | FC(F)(F)c1ccc(-c2nc(NCc3ccc(-c4ccnc(C(F)(F)F)c4)cc3)c3ccccc3n2)cc1 | inactive
